# PubChem BioAssay
# Active and inactive are the calls of the source.
# Legend:
# [1] = binders of probe aFSTL3 on microarray, primary screen, stem cell growth factor project, biochemical, small-molecule microarray, fluorescence 635/667 (AID 1064); details: higher = more signal;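 also: measures binding of the biotinylated anti-FSTL3 antibody to printed compounds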
# [2] = binders from COS7 lysate, DM2A8 probe, primary screen, torsin A project, cell lysate, small-molecule microarray, fluorescence 635/667 (AID 1065); details: higher = more signal, COS7 lysate expressing mutant human TOR1A
# [3] = binders of probe aFGF2 on microarray, primary screen, stem cell growth factor project, biochemical, small-molecule microarray, fluorescence 635/667 (AID 1067); details: higher = more signal;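 also: measures binding of biotinylated aFGF2 protein to printed compounds on slides; z-score merges feature fluorescence and signal-to-noise across triplicate slides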
# [4] = binders of probe aFGF10 on microarray, primary screen, stem cell growth factor project, biochemical, small-molecule microarray, fluorescence 635/667 (AID 1071); details: higher = more signal;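 also: score merges 667 nm spot intensity and signal to noise from triplicate slides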
# [5] = target: Neurogenic locus notch homolog protein 2 (Homo sapiens) (UniProt Q04721); assay: Notch2 binders on small-molecule microarrays, primary screen, biochemical, small-molecule microarray, 635 nm fluorescence, stem cell growth factors (AID 1073); details: Notch2 binding, higher = more signal
# Sequence of Neurogenic locus notch homolog protein 2 (Homo sapiens) (Q04721 whole entry, looked up, canonical isoform): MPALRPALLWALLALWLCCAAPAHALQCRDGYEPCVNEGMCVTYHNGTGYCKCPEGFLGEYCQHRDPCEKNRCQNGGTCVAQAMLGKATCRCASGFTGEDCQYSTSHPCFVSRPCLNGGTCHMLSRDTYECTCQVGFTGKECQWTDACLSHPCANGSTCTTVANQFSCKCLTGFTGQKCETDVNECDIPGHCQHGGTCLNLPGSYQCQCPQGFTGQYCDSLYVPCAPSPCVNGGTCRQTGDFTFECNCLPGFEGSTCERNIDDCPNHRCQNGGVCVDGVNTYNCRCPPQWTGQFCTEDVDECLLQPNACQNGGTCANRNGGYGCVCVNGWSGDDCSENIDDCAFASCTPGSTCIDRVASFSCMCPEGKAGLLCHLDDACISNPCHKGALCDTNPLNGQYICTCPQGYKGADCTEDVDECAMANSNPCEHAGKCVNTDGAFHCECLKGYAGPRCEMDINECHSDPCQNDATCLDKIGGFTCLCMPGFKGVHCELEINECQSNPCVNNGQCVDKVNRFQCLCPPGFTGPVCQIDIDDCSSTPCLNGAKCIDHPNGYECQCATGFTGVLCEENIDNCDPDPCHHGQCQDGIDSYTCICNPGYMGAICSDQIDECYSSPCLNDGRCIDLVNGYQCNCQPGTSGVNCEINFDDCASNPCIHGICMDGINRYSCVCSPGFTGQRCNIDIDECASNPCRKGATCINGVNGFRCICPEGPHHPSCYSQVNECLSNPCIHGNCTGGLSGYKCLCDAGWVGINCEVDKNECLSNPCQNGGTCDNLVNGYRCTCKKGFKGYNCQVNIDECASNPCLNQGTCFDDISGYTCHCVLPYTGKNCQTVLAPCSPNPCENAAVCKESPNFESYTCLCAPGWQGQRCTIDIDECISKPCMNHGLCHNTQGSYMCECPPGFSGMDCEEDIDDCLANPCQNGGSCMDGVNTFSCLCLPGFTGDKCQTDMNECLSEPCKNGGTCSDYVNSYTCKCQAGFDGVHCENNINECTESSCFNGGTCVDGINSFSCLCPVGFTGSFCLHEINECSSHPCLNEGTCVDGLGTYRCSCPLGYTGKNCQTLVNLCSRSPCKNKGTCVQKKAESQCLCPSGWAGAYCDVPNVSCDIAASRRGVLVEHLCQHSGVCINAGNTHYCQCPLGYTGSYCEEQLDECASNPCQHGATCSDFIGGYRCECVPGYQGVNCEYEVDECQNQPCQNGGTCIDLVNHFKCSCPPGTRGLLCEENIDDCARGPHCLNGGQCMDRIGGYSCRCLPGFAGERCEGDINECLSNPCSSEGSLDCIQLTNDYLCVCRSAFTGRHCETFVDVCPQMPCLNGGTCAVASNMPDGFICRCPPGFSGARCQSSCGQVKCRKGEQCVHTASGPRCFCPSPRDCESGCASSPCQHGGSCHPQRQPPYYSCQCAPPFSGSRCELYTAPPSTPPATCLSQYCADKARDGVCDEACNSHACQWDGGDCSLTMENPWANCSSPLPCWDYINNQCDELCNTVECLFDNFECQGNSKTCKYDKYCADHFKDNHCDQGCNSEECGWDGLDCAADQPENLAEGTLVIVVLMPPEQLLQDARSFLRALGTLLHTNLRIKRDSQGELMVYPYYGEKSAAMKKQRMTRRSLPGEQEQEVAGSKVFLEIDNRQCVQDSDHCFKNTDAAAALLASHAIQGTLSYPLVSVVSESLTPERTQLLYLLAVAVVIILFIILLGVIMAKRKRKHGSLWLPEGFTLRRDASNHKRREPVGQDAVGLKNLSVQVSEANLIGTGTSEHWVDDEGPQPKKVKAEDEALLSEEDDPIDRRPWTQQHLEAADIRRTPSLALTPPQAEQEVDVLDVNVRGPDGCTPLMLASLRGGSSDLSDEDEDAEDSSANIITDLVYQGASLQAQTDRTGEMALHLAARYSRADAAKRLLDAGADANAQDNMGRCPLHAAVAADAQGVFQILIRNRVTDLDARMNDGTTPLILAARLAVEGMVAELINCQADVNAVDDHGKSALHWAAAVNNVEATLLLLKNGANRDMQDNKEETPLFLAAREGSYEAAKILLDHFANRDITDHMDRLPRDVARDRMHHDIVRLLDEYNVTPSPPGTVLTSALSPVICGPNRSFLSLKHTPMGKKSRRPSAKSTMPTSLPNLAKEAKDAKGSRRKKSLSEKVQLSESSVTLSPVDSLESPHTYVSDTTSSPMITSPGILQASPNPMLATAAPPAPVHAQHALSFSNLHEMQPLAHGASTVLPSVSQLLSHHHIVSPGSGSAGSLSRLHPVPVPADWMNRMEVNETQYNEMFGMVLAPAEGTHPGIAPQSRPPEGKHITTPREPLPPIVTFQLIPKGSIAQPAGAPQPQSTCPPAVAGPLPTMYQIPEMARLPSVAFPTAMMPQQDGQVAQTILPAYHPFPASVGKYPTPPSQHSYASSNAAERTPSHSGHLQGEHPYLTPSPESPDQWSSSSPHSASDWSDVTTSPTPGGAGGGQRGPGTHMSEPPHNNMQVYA
# [6] = target: Pro-neuregulin-1, membrane-bound isoform (Homo sapiens) (UniProt Q02297); assay: NRG1 binders on small-molecule microarrays, primary screen, psychiatric disease protein project, biochemical, small-molecule microarray, fluorescence 635/667 (AID 1075); details: NRG1 binding, 635 nm fluorescence, higher = more signal;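 also: score combines 667 nm spot fluorescence with signal to noise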
# Sequence of Pro-neuregulin-1, membrane-bound isoform (Homo sapiens) (Q02297 whole entry, looked up, the tested form may be a part, canonical isoform): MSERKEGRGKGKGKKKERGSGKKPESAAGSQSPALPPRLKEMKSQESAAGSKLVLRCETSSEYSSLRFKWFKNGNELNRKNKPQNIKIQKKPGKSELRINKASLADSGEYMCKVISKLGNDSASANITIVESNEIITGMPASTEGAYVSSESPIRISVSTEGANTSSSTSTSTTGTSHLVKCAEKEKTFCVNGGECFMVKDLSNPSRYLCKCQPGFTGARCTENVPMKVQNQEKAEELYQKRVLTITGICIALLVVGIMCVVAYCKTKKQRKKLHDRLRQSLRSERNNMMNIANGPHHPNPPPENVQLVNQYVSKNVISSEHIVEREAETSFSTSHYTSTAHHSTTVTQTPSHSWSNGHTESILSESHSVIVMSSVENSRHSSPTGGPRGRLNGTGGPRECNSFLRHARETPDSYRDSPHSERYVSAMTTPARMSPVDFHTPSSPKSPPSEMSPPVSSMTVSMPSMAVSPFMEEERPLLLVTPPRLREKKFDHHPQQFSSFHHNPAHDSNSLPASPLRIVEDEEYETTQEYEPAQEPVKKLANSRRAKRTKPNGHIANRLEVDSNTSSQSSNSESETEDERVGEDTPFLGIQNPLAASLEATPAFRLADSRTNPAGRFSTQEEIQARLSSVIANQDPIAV
# [7] = tested on: Neuregulin-1 EGF-like domain; assay: binders of neuregulin-1 EGF-like domain, primary screen, biochemical, small-molecule microarray, 635 nm fluorescence (AID 1081); details: small-molecule microarray binding, higher = more signal;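 also: binding of the protein to compounds printed on small-molecule microarray slides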
# [8] = FRG1 promoter luciferase signal modulators, primary screen, FRG1 inhibition for FSHD, cell-based, C2C12 myotubes, firefly/Renilla luciferase, luminescence (AID 1084); details: higher = more signal, called active from +8 up or from −8 down
# [9] = binders of probe aFST on microarray, primary screen, stem cell growth factor project, biochemical, small-molecule microarray, fluorescence 635/667 (AID 1086); details: higher = more signal;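 also: score merges 667 nm fluorescence with signal-to-noise of each printed compound spot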
# [10] = binders of probe aHhip on microarray, primary screen, stem cell growth factor project, biochemical, small-molecule microarray, fluorescence 635/667 (AID 1087); details: higher = more signal;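 also: score merges spot fluorescence at 667nm with spot signal to noise ratio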
# [11] = tested on: PRMT1 (protein arginine N-methyltransferase 1); assay: PRMT1 binders on small-molecule microarrays, primary screen, biochemical, small-molecule microarray, 635 nm fluorescence (AID 1088); details: small-molecule microarray binding, higher = more signal;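 also: binding of Prmt1 protein to compounds spotted on small-molecule microarray slides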
# [12] = yeast growth modulation, basal conditions, primary screen, YJM789 clinical isolate, OD600, 24 h (AID 1089);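 also: growth of clinical yeast isolate S. cerevisiae YJM 789 seeded 1000 cells per well; test concentration not given here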; details: S. cerevisiae YJM789 growth, higher = more signal, called active from +8 up or from −8 down
# [13] = fission yeast growth modulation, primary screen, strain 972, OD600, 24 h, no modulator (AID 1090);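 also: basal condition with compound alone and no growth modifier present; test concentration not given here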; details: S. pombe 972 growth, higher = more signal, called active from +8 up or from −8 down
# [14] = S. cerevisiae growth modulation with rapamycin, primary screen, strain BY4716, OD600, 96 h (AID 1091); details: higher = more signal, called active from +8 up or from −8 down; also: test concentration not given here
# [15] = target: Torsin-1A-interacting protein 2 (Homo sapiens) (UniProt Q8NFQ8); assay: LULL1 binders on small-molecule microarray, primary screen, cell lysate, human LULL1 lysate, 635/667 nm fluorescence (AID 1092); details: hLULL1 lysate binding, 635 nm fluorescence, higher = more signal;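 also: probe is lysate of COS7 cells overexpressing human LULL1; score merges per-feature 667 nm fluorescence with signal-to-noise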
# Sequence of Torsin-1A-interacting protein 2 (Homo sapiens) (Q8NFQ8 whole entry, looked up): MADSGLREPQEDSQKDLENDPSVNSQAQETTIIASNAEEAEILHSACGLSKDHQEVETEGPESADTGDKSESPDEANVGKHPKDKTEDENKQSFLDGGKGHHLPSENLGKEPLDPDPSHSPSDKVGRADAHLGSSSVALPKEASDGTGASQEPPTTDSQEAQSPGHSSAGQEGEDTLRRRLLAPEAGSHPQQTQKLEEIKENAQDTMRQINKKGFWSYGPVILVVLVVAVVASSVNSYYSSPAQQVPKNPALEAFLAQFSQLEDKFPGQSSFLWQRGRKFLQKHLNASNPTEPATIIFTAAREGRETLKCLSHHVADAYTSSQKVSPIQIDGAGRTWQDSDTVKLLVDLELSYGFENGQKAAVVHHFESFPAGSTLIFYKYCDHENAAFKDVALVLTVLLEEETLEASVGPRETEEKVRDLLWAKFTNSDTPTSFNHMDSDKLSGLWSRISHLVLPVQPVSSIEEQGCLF
# [16] = E. coli growth modulation, two-sided OD650, primary screen, E. coli filamentation project, strain DRC41, 24 h (AID 1093); details: OD650, 24 h, higher = more signal, called active from +8 up or from −8 down;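 also: MC1000 strain lacking acrAB efflux and sulA so SOS filamentation is blocked; test concentration not given here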
# [17] = small-molecule microarray binders of probe aLefty2, primary screen, biochemical, biotinylated probe, 635/667 nm fluorescence (AID 1094); details: higher = more signal;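 also: score merges spot fluorescence near 667 nm with spot signal-to-noise ratio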
# [18] = tested on: Noggin (protein binding on small-molecule microarray); assay: Noggin binders on small-molecule microarray, primary screen, biochemical, 635/667 nm fluorescence (AID 1095); details: 635 nm fluorescence, higher = more signal;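 also: score merges 667 nm feature fluorescence with signal to noise over triplicate slides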
# [19] = target: Neurogenic locus notch homolog protein 3 (Homo sapiens) (UniProt Q9UM47); assay: NOTCH3 binders on small-molecule microarray, primary screen, biochemical, 635/667 nm fluorescence (AID 1096); details: NOTCH3 binding, 635 nm fluorescence, higher = more signal
# [20] = small-molecule microarray binders of probe aEGFR, primary screen, biochemical, biotinylated probe, 635/667 nm fluorescence (AID 1097); details: higher = more signal;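 also: probe is a biotinylated anti-EGFR antibody binding compounds printed on slides; score combines fluorescence near 667 nm and signal to noise of each spot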
Structure (SMILES),composite z-score [1],composite z-score [2],composite z-score [3],composite z-score [4],composite z-score [5],composite z-score [6],composite z-score [7],z-score [8],composite z-score [9],composite z-score [10],composite z-score [11],z-score [12],z-score [13],z-score [14],composite z-score [15],z-score [16],composite z-score [17],composite z-score [18],composite z-score [19],composite z-score [20]
C=CCC(OC(C)=O)[C@@H]1[C@@H](N(Cc2ccc(-c3ccccc3)cc2)C(=O)c2cccc3ccccc23)c2cc(OCCCO)ccc2N1C(=O)Cc1ccc2ccccc2c1 (stereo not given in full),-0.144,0.407,-0.0445,0.237,-0.101,-0.278,-0.621,-0.873 (inactive),-0.0377,0.154,-0.419,-0.554 (inactive),-0.691 (inactive),-0.311 (inactive),0.95,0.153 (inactive),-0.0407,0.514,-0.377,-0.123
CO[C@H]1O[C@H](CO)[C@@H](OC(=O)Nc2ccc(C(F)(F)F)cc2)[C@H](OC(=O)Nc2ccc3c(c2)OCO3)[C@H]1OC(=O)Nc1ccc2c(c1)OCO2,0.303,1.15,0.0557,0.794,1.41,1.6,1.3,6.45 (inactive),0.557,0.176,1.54,0.724 (inactive),0.908 (inactive),14.9 (active),3.03,-0.298 (inactive),0.0631,0.293,1.11,0.104
CCCCN1CC=CC23O[C@@H]4C=CCOC(=O)[C@@H]4[C@H]2C(=O)N(CCCO)[C@@H]3C1=O (stereo not given in full),0.594,-0.0489,-0.137,-0.423,-1.51,1.03,1.54,0.0518 (inactive),-0.488,-0.134,0.412,0.228 (inactive),-0.399 (inactive),-0.191 (inactive),2.41,1.42 (inactive),-0.145,-0.957,-0.366,-0.285
NC(=O)N1C(=O)C2C(C1=O)C1C=C(CCCO)C2C(c2cccs2)N1Cc1cc2c(cc1Br)OCO2 (stereo not given),-0.137,0.314,-0.0036,0.0276,0.0449,0.453,1.16,-1.85 (inactive),0.117,-0.0645,0.0811,-1.75 (inactive),-0.498 (inactive),-1.79 (inactive),1.84,0.263 (inactive),-0.0362,0.0233,0.508,-0.0978
CN(C)CCCNC(=O)[C@@]1(c2ccc([N+](=O)[O-])cc2)CC(=O)N(CC23CC4CC(CC(C4)C2)C3)[C@@H]1c1ccc(CO)cc1,1.47,1.15,0.301,0.143,0.904,1.38,1.35,-2.36 (inactive),1.92,0.635,1.53,-22.2 (active),-20.2 (active),-4.03 (inactive),3.39,-0.279 (inactive),0.969,1.32,1.05,0.0529
C=C[C@@H](COC(C)=O)NS(=O)(=O)c1ccc(Br)cc1,-0.35,0.242,-0.0296,0.135,0.414,0.0227,0.564,1.39 (inactive),0.111,-0.0672,0.317,-0.952 (inactive),-15.7 (active),-1.36 (inactive),0.399,-0.819 (inactive),-0.176,0.516,0.269,-0.157
C=C(/C(=C/C[C@@H](OC(=O)c1ccncc1)c1ccc(OCCO)cc1)c1cc(C(=O)OC)ccc1OC)C(C)C,-0.445,1.24,-0.139,0.93,0.833,0.679,1.13,0.317 (inactive),0.0136,-0.399,1.48,0.412 (inactive),0.252 (inactive),0.339 (inactive),1.32,0.681 (inactive),-0.317,0.89,1.1,-0.0509
COCCOC(=O)N1C(=O)[C@@]2(c3cc(C#CC4(O)CCCCCC4)ccc31)[C@H](C(N)=O)[C@H]1C(=O)O[C@H](c3ccccc3)[C@H](c3ccccc3)N1[C@@H]2c1ccc(O)cc1,-0.353,0.516,-0.0494,0.544,0.618,0.446,1.28,0.116 (inactive),0.33,0.192,1.55,0.121 (inactive),0.182 (inactive),0.523 (inactive),2.41,-0.426 (inactive),-0.0009,1.53,1.12,-0.0418
C=CCN1C(=O)[C@]2(CC=C)N=C(c3ccc(OCCCO)cc3)O[C@@H]2c2ccccc21,0.967,0.194,0.123,0.0547,1.05,1.03,1.26,-1.86 (inactive),0.61,0.0327,1.45,-1.76 (inactive),-2.79 (inactive),0.164 (inactive),3.13,1.02 (inactive),0.266,1.33,1.08,0.038
COCCOC(=O)N1C(=O)[C@@]2(c3cc(C#CC4=CCCCC4)ccc31)[C@H](C(=O)N1CCN(c3ncccn3)CC1)[C@H]1C(=O)O[C@H](c3ccccc3)[C@H](c3ccccc3)N1[C@@H]2c1ccc(O)cc1,-0.0505,0.181,0.0467,0.669,1.33,0.79,1.24,0.378 (inactive),0.442,0.208,1.53,0.783 (inactive),0.883 (inactive),2.1 (inactive),1.53,-0.56 (inactive),0.0848,0.568,1.09,0.0891
CN1C(=O)C2C=CC(C(O)c3c(F)cccc3Cl)N(Nc3ccccc3)C2C1=O (stereo not given),-0.196,-0.198,0.171,0.334,1.55,1.84,1.1,0.433 (inactive),0.878,-0.0346,1.04,-0.0908 (inactive),1.19 (inactive),0.437 (inactive),3.44,-0.757 (inactive),0.244,0.0319,1.07,0.0562
COCCOC(=O)N1C(=O)[C@@]2(c3ccccc31)[C@H](c1ccc(OCCO)cc1)N1[C@H](c3ccccc3)[C@H](c3ccccc3)OC(=O)[C@H]1[C@@H]2C(=O)Nc1nc2ccccc2s1,-0.436,-0.504,-0.0848,0.26,0.829,1.07,1.25,-0.567 (inactive),0.439,0.154,1.45,0.405 (inactive),0.371 (inactive),2.33 (inactive),3.13,1.16 (inactive),0.0305,0.396,1.13,-0.0039
